The results in this text go back to ChEMBL document CHEMBL1961873, “Compounds: GSK PKIS; Assays: Nanosyn kinase panel” (2012).

Broadly, the inhibition is the change of the read-out against control, counted positive when it falls.

Each structure is given as a SMILES string.
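Note: values are mean percent inhibition of PAK6 kinase.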

For this assay, the target named is Serine/threonine-protein kinase PAK 6 (Homo sapiens) (UniProt Q9NQU5). Conditions: at 1 µM.
Sequence of Serine/threonine-protein kinase PAK 6 (Homo sapiens) (Q9NQU5 whole entry, looked up): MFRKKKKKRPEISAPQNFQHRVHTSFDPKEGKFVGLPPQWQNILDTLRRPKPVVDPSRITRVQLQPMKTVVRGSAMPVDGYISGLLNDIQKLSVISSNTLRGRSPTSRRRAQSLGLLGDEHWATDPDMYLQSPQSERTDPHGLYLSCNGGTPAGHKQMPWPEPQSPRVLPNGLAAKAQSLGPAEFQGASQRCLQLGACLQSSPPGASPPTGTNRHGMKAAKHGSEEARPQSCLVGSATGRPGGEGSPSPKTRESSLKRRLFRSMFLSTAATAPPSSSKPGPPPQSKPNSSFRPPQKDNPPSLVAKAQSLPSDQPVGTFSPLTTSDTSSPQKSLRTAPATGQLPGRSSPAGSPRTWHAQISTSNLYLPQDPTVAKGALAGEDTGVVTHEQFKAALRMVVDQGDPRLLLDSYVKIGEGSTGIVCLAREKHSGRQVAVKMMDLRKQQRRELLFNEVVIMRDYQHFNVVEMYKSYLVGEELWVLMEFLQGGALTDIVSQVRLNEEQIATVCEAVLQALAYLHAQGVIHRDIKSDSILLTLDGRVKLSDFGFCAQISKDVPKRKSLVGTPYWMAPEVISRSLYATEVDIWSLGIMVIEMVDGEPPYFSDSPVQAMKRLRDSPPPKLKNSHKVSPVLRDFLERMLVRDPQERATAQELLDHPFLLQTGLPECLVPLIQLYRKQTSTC
With `c1ccc(COc2ccc(Nc3ncnc4ccc(-c5ccco5)cc34)cc2)cc1`, the inhibition came out at 1.25%.

With `COc1ccc2c(-c3ccnc(Nc4cccc(OC(F)(F)F)c4)n3)cnn2n1`, the inhibition worked out at 6.82%.

Take `CN1CCC(n2cnc(-c3ccc(F)cc3)c2-c2ccnc(N)n2)CC1`: the inhibition was -6%.

Turning to `COc1ccc(-c2cc(-c3c[nH]nc3-c3ccccn3)ccn2)cc1`, the inhibition is -3.15%.

`Cc1cccc(Nc2ncc(-c3ccccc3)o2)c1`: the inhibition was 4.48%.

Consider `COC(=O)c1sc(-n2cnc3cc(OC)c(OC)cc32)cc1OCc1ccccc1C(F)(F)F`, for which the inhibition was 0.71%.

Consider `N#Cc1c(NC(=O)CN2CCOCC2)sc2c1CCCC2`, for which the inhibition was -4.27%.

As to `COc1ccc(-c2cc3c(N)ncnc3o2)cc1`, the inhibition is -9.7%.

On to `N#Cc1c(NC(=O)c2ccc(F)cc2)sc2c1CCCC2`, for which the inhibition was -6.51%.

Consider `Cc1ccc2c(-c3ccnc(Nc4ccccc4)n3)c(-c3ccc(F)cc3)nn2n1`, for which the inhibition was determined as 5.13%.

For `CNC(=O)c1cc(-c2ccc(F)cc2)cc(-c2ccc(S(=O)(=O)N3CCCC3)cc2)c1N`, the inhibition is -8.22%.

Take `Cc1ccc(O)cc1Nc1ccnc2cc(-c3ccccn3)ccc12`: the inhibition stood at 4.08%.

Consider `CCc1nn2ncccc2c1-c1ccnc(NC2CC2)n1`, for which the inhibition was -4.39%.

In the case of `CCCN1CCC(c2ccc(Nc3nc(Nc4cc(F)ccc4C(N)=O)c4cc[nH]c4n3)c(OC)c2)CC1`, the inhibition is -7.38%.

As for `Fc1ccc(-c2nn3ccccc3c2-c2ccncc2)cc1`, the inhibition was -2%.

For `O=C(O[C@H]1CN[C@H](C#Cc2cc3ncnc(Nc4ccc(Cc5ccccc5)cc4)c3s2)C1)N1CCOCC1`, the inhibition was -5.73%.

In the case of `COc1ccc(-c2nn3ncccc3c2-c2ccnc(Nc3ccc4c(c3)OCCO4)n2)cc1`, the inhibition was -1.85%.

`CN(C)CCOc1ccc(-c2nc(-c3ccncc3)c(-c3ccc4c(c3)CC/C4=N\O)[nH]2)cc1`: the inhibition worked out at 9.98%.

For `CCN1CCC(CC(=O)Nc2n[nH]c3nnc(-c4cccc(F)c4F)cc23)CC1`, the inhibition turned out to be 0.04%.

As to `COc1cccc(-c2c[nH]c3c(N/N=C/c4ccncc4)ncnc23)c1`, the inhibition was -1.79%.

Consider `Fc1ccc(-c2nn3ncccc3c2-c2ccnc(Nc3ccc4c(c3)OCCO4)n2)cc1`, for which the inhibition was -1.03%.

Take `COc1cc(Nc2nccc(Nc3ccc4c(C)n[nH]c4c3)n2)cc(OC)c1OC`: the inhibition was -1.27%.

`CC(C)COC(=O)c1ccc2c(c1)/C(=C/Nc1ccc(S(N)(=O)=O)cc1)C(=O)N2`: the inhibition worked out at 0.35%.

In the case of `NS(=O)(=O)c1ccc(N/N=C2\C(=O)Nc3ccc4ncccc4c32)cc1`, the inhibition stood at 1.45%.

In the case of `COc1cc(N2CCN(C(C)C)CC2)ccc1Nc1nc(Nc2ccc(F)cc2C(N)=O)c2cc[nH]c2n1`, the inhibition stood at 3.58%.

For the compound `CCn1c(-c2nonc2N)nc2c(C#CC(C)(C)O)ncc(OC3CCNCC3)c21`, the inhibition was 76%.

Take `CNC(=O)c1cccc(C#Cc2cncnc2Nc2ccc(OCc3cccc(F)c3)c(Cl)c2)c1`: the inhibition amounted to 0.68%.

As for `Fc1cccc(COc2ccc(Nc3ncnc4sc(-c5ccco5)cc34)cc2Cl)c1`, the inhibition is -3.19%.

Regarding `c1ccc(-c2nc3n(c2-c2ccc4c(c2)OCO4)CCC3)nc1`, the inhibition is -6.18%.

`O=S(=O)(CCNCc1ccc(-c2ccc3ncnc(Nc4ccc(OCc5cccc(F)c5)c(Cl)c4)c3c2)o1)c1ccccc1`: the inhibition was determined as 0.68%.

For `COc1cc(/C=N/Nc2ncnc3[nH]ncc23)ccc1O`, the inhibition was found to be 4.44%.

On to `CS(=O)(=O)CCNCc1coc(-c2ccc3ncnc(Nc4ccc(OCc5ccccc5)cc4)c3c2)c1`, for which the inhibition was -4.66%.

With `COc1cc2c(cc1Nc1nc(Nc3ccsc3C(N)=O)c3cc[nH]c3n1)N(C(=O)CN(C)C)CCC2(C)C`, the inhibition amounted to 3.1%.
